# The list is not random: actives were taken first. Their share in the collection is about 21%.
# Pf growth 96h – P. falciparum growth inhibition at 96 hour, primary screen for plastid delayed-death inhibitors | P. falciparum luciferase reporter growth, 96 h | Potency, µM (doses to about 28.7 µM), without a hit: at the highest dose activity change, negative = inhibition, actives largely listed as inhibitors | hit rate 6.9% among 320,000 | AID 504834; further: potency means the concentration at half of the fitted maximal effect; on the % scale 0 is the no-effect control and ±100 the full control effect
#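 96 h incubation, 37 C, 5% CO2, of luciferase-reporter P. falciparum-infected RBCs (2% hematocrit, 0.05% parasitemia final) with test compounds; endpoint luminescence.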
# Cycloheximide cs – counter-screen hit for Shiga toxin inhibitors, cycloheximide; cell reporter, cycloheximide protein synthesis inhibition counterscreen; max response, %; hit rate 12% among 300,000; in the data active means max response mostly above about 13%, no sharp cut-off; inactive means mostly below about 14%; further: read at 38.3 µM for the half of the compounds with a filed dose; 0% is about no effect
# Sm TGR inh – S. mansoni TGR enzyme inhibition; purified TGR, DTNB reduction, TNB absorbance 405 nm; Potency, µM (doses to about 114 µM), for the others: at the highest dose activity change, negative = inhibition, actives largely listed as inhibitors; hit rate 3% among 360,000; AID 485364; further: potency means the concentration at half of the fitted maximal effect; on the % scale 0 is the no-effect control and ±100 the full control effect; nearly all actives have a fitted effect of over 60% in size
#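 First, TGR (20 nM dispensed) and NADPH were mixed with compound. Second, a 15 min room-temperature incubation followed. Third, further NADPH and then DTNB were added to start the reaction. Finally, TNB absorbance was monitored kinetically.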
# Pf growth 48h – inhibits P. falciparum growth in the first generation, 48 h; P. falciparum luciferase growth in erythrocytes, 48 h; Potency, µM (titrated, usually from 28.7 µM), without a hit: at the top dose activity change, negative = inhibition, most hits filed as inhibitors; hit rate 5.9% among 310,000; further: potency means the concentration at half of the fitted maximal effect; on the % scale 0 is the no-effect control and ±100 the full control effect
#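 Compounds are pin-transferred into medium, infected erythrocytes (2% hematocrit, 0.1% parasitemia final) are added, and plates sit one parasite generation at 37 C in 5% CO2. Detection reagent is then added and luminescence measured.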
# Shiga inhibitor – blocks Shiga toxin action in Vero cells; Vero cells, Shiga toxin protein synthesis inhibition reporter; inhibition, % at 38.7 µM; hit rate 9.2% among 290,000; in the data active means inhibition mostly above about 28%, no sharp cut-off; inactive means mostly below about 43%; further: 0% is about no effect
# NS1 function inh – inhibitors of influenza NS1 protein function | AID 2326 | hit rate 0.4% among 270,000 | Potency, µM (highest dose often 46.1 µM), for the others: top-dose activity, positive = more growth; calls by dose curve; further: potency means the concentration at half of the fitted maximal effect; actives are rising curves; nearly all actives have a fitted effect of over 50% in size
#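 Recovery from NS1-induced slow growth read by OD600 in budding yeast switched to galactose assay medium (pH 6.0, -URA) at 1:100 dilution. Compound 23 nl per well; the matching strain lacking NS1 serves as control.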
# * = called active by the depositor; u = inconclusive; x = no result shown. Unless noted, the call rests on the fitted dose curve; in most records, active means well fitted curve in the direction sought with a large enough effect; inconclusive means small, poorly fitted or top-dose-only effect, or another doubt; inactive means no such curve, though single readings can be large; an effect the other way counts as inactive or inconclusive.
SMILES,Pf growth 96h,Cycloheximide cs,Sm TGR inh,Pf growth 48h,Shiga inhibitor,NS1 function inh
CCc1nc(SCc2ccccc2)n[nH]1,11.8%,25.0*,20.4%,42.1%,58.2*,-14.9%
COC(=O)c1sc(NC(=O)/C=C/c2ccccc2Cl)nc1C,u,12.6,12.7%,32.3%,43.3,x
Cc1cccc(C)c1NC(=O)CN(C)C(=O)c1cccc(S(=O)(=O)N2CCN(c3ccccc3)CC2)c1,u,-1.1,4.6%,-8.5%,1.3,-18.5%
Fc1ccc(F)c(C2=NNC(=NCC3CCCO3)SC2)c1 (stereo unspecified),-21.2%,33.0*,-12.6%,u,131.2*,2.8%
NCC(O)COCCC12CC3CC(CC(C3)C1)C2 (stereo unspecified),-0.8%,7.4,1.3%,9.3%,-25.8,u
COc1ccc(C2C(=O)N(C3CCCCCC3)CC(=O)N2CCc2ccccc2)cc1 (stereo unspecified),x,x,2.6%,x,x,x
O=C(COC(=O)/C=C/c1cccc(C(F)(F)F)c1)NCc1cccs1,-15.1%,x,0.0%,-1.1%,x,x
CCN(Cc1ccccc1OC)CC1CCCN(CCc2cccc(OC)c2)C1 (stereo unspecified),4.2%,1.5,0.4%,u,0.3,-9.2%
CC(NC(=O)CSC(=S)N1CCCC1)c1ccc(S(N)(=O)=O)cc1 (stereo unspecified),u,x,-0.9%,10.6%,x,x
O=C(Nc1ccc2oc(-c3cccnc3)nc2c1)c1cc2ccccc2o1,152.3%,-6.5,-3.4%,-2.6%,10.9,-23.1%
COc1ccc(C(=O)NCCc2ccccc2)cc1OC,0.0%,28.1*,-8.6%,74.2%,44.0*,1.1%
Cc1ccc2nc(SCc3ccc([N+](=O)[O-])cc3)[nH]c2c1,1.3%,40.4*,9.7%,u,73.2*,-25.3%
CCOc1cc(N2CCOCC2)c(OCC)cc1NCC(=O)N1CCN(Cc2ccccc2)CC1,5.86µM*,6.7,0.1%,u,-15.1,-3.2%
O=C(C1=C(O)C(=O)N(CCCN2CCOCC2)C1c1ccccn1)c1cccs1 (stereo unspecified),49.0%,75.4*,-0.4%,u,43.1*,-11.9%
CC(C)CNC(=S)N1CCC(Cc2ccccc2)CC1,14.7µM*,-1.0,-2.9%,u,1.9,-84.3%
O=C(Cc1ncn[nH]1)NCCc1ccccc1,7.38µM*,-2.6,-5.6%,x,-7.0,6.5%
C=CS(=O)(=O)c1ccc(Oc2ccc(S(=O)(=O)C=C)cc2)cc1,x,-0.9,2.51µM*,6.3%,20.5,-56.0%
COC(=O)c1ccc(NC(=S)Nc2ccccc2)cc1,14.4%,8.2,31.6µM*,29.4%,-33.3,4.5%
COc1ccc(-c2cc(C(=O)N3CCC4(CC3)OCCO4)c3ccccc3n2)cc1,23.1%,24.9*,-7.5%,19.2%,38.7,-34.1%
CC1Nc2ccc(Cl)cc2S(=O)(=O)N1 (stereo unspecified),x,-3.3,x,x,-2.5,x
O=C(CCc1ccccc1)Nc1nc2c(F)cc(F)cc2s1,45.4%,45.4*,2.6%,39.1%,112.8*,-9.9%
S=C(Nc1ccccc1)N1CCN(C(=S)c2ccccc2)CC1,3.0%,44.4*,-4.6%,86.4%,71.4*,0.4%
Nc1nc(CN2CCc3ccccc3C2)nc(Nc2ccccc2)n1,x,-0.4,-27.8%,u,9.2,15.2%
C/C(=N\Nc1nc2ccccc2nc1C)c1ccccc1O,1.17µM*,12.1,2.5%,u,15.9,-5.7%
O=C(c1ccc2c(c1)CCN2S(=O)(=O)c1ccccc1)N1CCN(c2ccccc2F)CC1,19.8%,-3.2,8.3%,20.9%,-5.3,5.5%
Cc1cc(Cl)ccc1OCCCC(=O)Nc1cccnc1,x,-4.1,0.0%,0.8%,-9.2,-134.7%
